From PubChem BioAssay (NCI)
This is part of a sample that, as a whole, favours compounds with a hit. Of some 83,000 tested, about 20% had one in any assay.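 Method: cells in 96-well plates; compound added at one concentration; 48 h incubation; percent growth measured; values under 10 scored active.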 Active and inactive are the calls of the source.

Each molecule was assayed on MDA-MB-468 breast (assay: NCI-60 one-dose screen, 48 h (100 = growth as untreated, 0 = no growth, -100 = all killed)). Conditions: 10 µM unless noted.

**Q.** For `CCCCN(CCCC)CCCO`, which growth is on record?
**A.** The growth was 106% (inactive).

**Q.** `Cc1ccc(C(=O)Nc2nc3c(s2)CN(Cc2ccccc2)CC3)cn1` was tested. Which growth did it give?
**A.** Its growth is 67.1% (inactive).

**Q.** How did the growth turn out when `O=C(Nc1ncc(Cc2cc(Cl)ccc2Cl)s1)c1cccs1` was run?
**A.** Its growth is 18% (inactive).

**Q.** Which growth does the source give for `COc1ccc2c(c1)c(-c1nc(-c3c[nH]c4ccncc34)cs1)cn2C` here?
**A.** Its growth is -60.8% (active).

**Q.** How did the growth turn out when `O=C(O)CC1Sc2ccccc2NC1=O` (stereo not given) was run?
**A.** The growth was 163% (inactive).

**Q.** How did the growth turn out when `C=C(C)[C@H]1CC/C(C)=C/CC[C@]2(C)O[C@H]2CC/C(COC(C)=O)=C\C1=O` was run?
**A.** The growth was 115% (inactive).

**Q.** Which growth does the source give for `Cc1nc2ccccc2c(/C=C/c2ccccc2)c1C(=O)/C=C/c1ccc(C(F)(F)F)cc1` here?
**A.** Its growth is -67.8% (active).

**Q.** How did the growth turn out when `COc1ccc(-c2nc(/C=C3/C(=O)Nc4ccc(F)cc43)c3ccccn23)cc1` was run?
**A.** Its growth is 105% (inactive).

**Q.** For `O=C1CC(c2ccc(Cl)cc2)c2ncn(-c3cccc(Cl)c3)c2N1` (stereo not given), which growth is on record?
**A.** Its growth is 41.3% (inactive).

**Q.** `CN(C)c1ccc(/C=N/NC(=O)COc2cc(=O)n(C)c3ccccc23)cc1` was tested. Which growth did it give?
**A.** The growth was 105% (inactive).

**Q.** For `Clc1ccc2c(OCCCN3CCOCC3)c3oc4ccccc4c3nc2c1`, which growth is on record?
**A.** Its growth is 21.1% (inactive).

**Q.** Which growth does the source give for `CCn1cc(C(=O)NNC(=S)Nc2ccc(C)cc2)c(=O)c2ccc(C)nc21` here?
**A.** Its growth is 88% (inactive).

**Q.** `Nc1ccccc1-c1ccc([N+](=O)[O-])cc1` was tested. Which growth did it give?
**A.** The growth was 67.5% (inactive).

**Q.** With `COc1cccc(C(=O)NNC(=O)c2cccc3ccccc23)c1` as the molecule, how does the growth read?
**A.** The growth was 111% (inactive).

**Q.** With `COc1cc(C2CC(=O)Nc3n[nH]c(-c4ccccc4)c32)cc(OC)c1OC` (stereo not given) as the molecule, how does the growth read?
**A.** Its growth is 38.5% (inactive).

**Q.** Which growth does the source give for `COc1ccc(C(=O)c2cc(C)c(OC)c(C)c2)c(OC)c1OC(=O)C(Cl)Cl` here?
**A.** Its growth is 11.4% (inactive).

**Q.** For `OC(CSc1ccccc1)CN1CCN(c2ccc(Cl)cc2)CC1` (stereo not given), which growth is on record?
**A.** Its growth is 86.7% (inactive).

**Q.** `Nc1c(Br)cc(O)c2c1C(=O)c1ccccc1C2=O` was tested. Which growth did it give?
**A.** The growth was -9.43% (active).

**Q.** With `CCOC1(OCC)OC(c2ccccc2)=C(C#N)C(/C=C\c2ccccc2)C1(OCC)OCC` (stereo not given) as the molecule, how does the growth read?
**A.** Its growth is 56.7% (inactive).

**Q.** Which growth does the source give for `CC(C)(C)n1cc(-c2ccnc(NCCCNS(=O)(=O)c3ccccc3)c2)c(-c2cccc(O)c2)n1` here?
**A.** The growth was 9.54% (active).

**Q.** For `COc1ccc(/C=C/c2nc(Nc3ccc(S(=O)(=O)NC(C)=O)cc3)c3ccccc3n2)cc1`, which growth is on record?
**A.** Its growth is 53.2% (inactive).

**Q.** How did the growth turn out when `CN(C)CCN1C(=O)c2cccc3c(-c4ccc5ncn(C6CCCCC6)c5c4)ccc(c23)C1=O` was run?
**A.** The growth was 4.33% (active).

**Q.** `COc1ccccc1-n1c(SCc2cc(OC)c(OC)c(OC)c2)nc2ccc(Cl)cc2c1=O` was tested. Which growth did it give?
**A.** Its growth is 21.5% (inactive).

**Q.** `O=C(Nc1ccc(-n2ccc3c(NC(=O)c4ccccc4)ncnc32)cc1)Nc1cccc(Cl)c1Cl` was tested. Which growth did it give?
**A.** The growth was -35.7% (active).

**Q.** How did the growth turn out when `Cc1cc2nc(C(Cl)Cl)nc(-c3ccc(Cl)cc3)n2n1` was run?
**A.** Its growth is -47.3% (active).

**Q.** For `CCC(C)(C)c1ccc(Nc2ccc(Nc3ccc(C(C)(C)CC)cc3)cc2)cc1`, which growth is on record?
**A.** The growth was 101% (inactive).

**Q.** Which growth does the source give for `C=CCC(OC(C)=O)c1ccc(C(C)C)cc1` (stereo not given) here?
**A.** Its growth is 105% (inactive).

**Q.** For `COc1cc2cc(Oc3ccc(NC(=O)Nc4cccc(C(F)(F)F)c4)cc3)c(C)nc2cc1OC`, which growth is on record?
**A.** Its growth is -32.5% (active).

**Q.** Which growth does the source give for `Cc1ccc2c(c1)C13C(=C2Br)CCCN1C(=O)c1ccccc13` (stereo not given) here?
**A.** The growth was 69.8% (inactive).

**Q.** With `COc1ccc(-n2nc(C(=O)NCC(=O)Nc3nc4cc(OC)ccc4s3)c3ccccc3c2=O)cc1` as the molecule, how does the growth read?
**A.** Its growth is -8.37% (active).

**Q.** How did the growth turn out when `Cc1ccc(CCC(=O)Nc2ncc(Cc3cc(Cl)ccc3Cl)s2)o1` was run?
**A.** The growth was 7.55% (active).

**Q.** For `O=C(O)c1ccc(-n2cc(/C=N/Nc3ccccc3F)c(-c3ccc(O)cc3)n2)cc1`, which growth is on record?
**A.** Its growth is 78.3% (inactive).

**Q.** For `Nc1nc2ccccc2c2c(=O)c3ccc(Cl)cc3sc12`, which growth is on record?
**A.** Its growth is 3.53% (active).

**Q.** With `CCOC(=O)C1=C(C(=O)c2ccc(Br)cc2)C(c2ccc(Br)cc2)NC(=S)N1` (stereo not given) as the molecule, how does the growth read?
**A.** Its growth is 103% (inactive).

**Q.** With `Oc1ccc(O)c(-c2ccccc2)c1` as the molecule, how does the growth read?
**A.** The growth was 33.2% (inactive).

**Q.** How did the growth turn out when `O=C(NCCCNc1cc(-c2cn(-c3ccccc3)nc2-c2cccc(O)c2)ccn1)c1cccc(O)c1` was run?
**A.** Its growth is 29.3% (inactive).

**Q.** Which growth does the source give for `O=C(/C=C/c1ccc2c(c1)OCO2)c1c(O)c2ccccc2oc1=O` here?
**A.** Its growth is 133% (inactive).

**Q.** With `N#CC1=C(N)Oc2cc(N)ccc2C1c1ccc(F)cc1` (stereo not given) as the molecule, how does the growth read?
**A.** Its growth is 45.1% (inactive).

**Q.** For `CCC(=C(c1ccc(OCCN2CCCCCC2)cc1)c1ccc(OCCN2CCCCCC2)cc1)c1ccc(Cl)cc1`, which growth is on record?
**A.** The growth was -83.3% (active).

**Q.** With `Cc1ccc2oc(=O)cc(-c3nc4ccc([N+](=O)[O-])cc4[nH]3)c2c1` as the molecule, how does the growth read?
**A.** Its growth is 29% (inactive).
